High-throughput results: PubChem BioAssay, National Center for Advancing Translational Sciences (NCATS)
PLK1 PBD inh = qHTS for Inhibitors of PLK1-PDB (polo-like kinase 1 - polo-box domain): Primary Screen; Serine/threonine-protein kinase PLK1 (Homo sapiens), P53350; Plk1 PBD binding of FITC phosphopeptide, fluorescence polarization; Potency, µM, for the others: max response, negative = inhibition, hits mostly inhibitors; 360,000 compounds, 2.8% hits; AID 720504, 2013; note: series mostly up to about 57 µM; % is set by controls: 0 for no effect and ±100 for the full control effect; nearly all actives have a fitted effect of over 65% in size
GLS inh = qHTS for Inhibitors of Glutaminase (GLS). Glutaminase kidney isoform, mitochondrial (Homo sapiens), O94925. GLS enzymatic activity, qHTS titration. Potency, µM (series often up to 45.5 µM), inactives show at the highest dose activity change, negative = inhibition, most hits filed as inhibitors. 410,000 compounds, 0.21% hits; note: % is set by controls: 0 for no effect and ±100 for the full control effect
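Two-point fluorescence kinetic (t0, 30 min RT) for hKGA; glutamate detected via glutamate oxidase–HRP–Amplex Red. Substrate: 1 mM L-glutamine solution; buffer 45 mM KH2PO4, pH 8.2.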
VDR inhibitor = Inhibitors of the vitamin D receptor (VDR): qHTS; 400,000 compounds, 0.93% hits; Potency, µM, for inactives: max response, negative = inhibition, hits mostly inhibitors; VDR-SRC2-3 peptide fluorescence polarization, 2 h; note: % is set by controls: 0 for no effect and ±100 for the full control effect
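VDR–SRC2-3 interaction, FP format. Cmpds 23 nl via pintool, brief spin, 2 h ambient incubation.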
PKM2 act = qHTS Assay for Activators of Human Muscle isoform 2 Pyruvate Kinase; Pyruvate kinase PKM (Homo sapiens), P14618; purified PKM2, Kinase-Glo ATP luminescence, activation; response scale: 0% is enzyme alone, no compound; Potency, µM (titrated, usually from 57.5 µM), for the others: at the highest dose activation, hits mostly activators; 260,000 compounds, 0.34% hits; note: % is set by controls: 0 for no effect and ±100 for the full control effect; nearly all actives have a fitted effect of over 55% in size
Target sequence (P14618 whole entry, looked up, canonical isoform): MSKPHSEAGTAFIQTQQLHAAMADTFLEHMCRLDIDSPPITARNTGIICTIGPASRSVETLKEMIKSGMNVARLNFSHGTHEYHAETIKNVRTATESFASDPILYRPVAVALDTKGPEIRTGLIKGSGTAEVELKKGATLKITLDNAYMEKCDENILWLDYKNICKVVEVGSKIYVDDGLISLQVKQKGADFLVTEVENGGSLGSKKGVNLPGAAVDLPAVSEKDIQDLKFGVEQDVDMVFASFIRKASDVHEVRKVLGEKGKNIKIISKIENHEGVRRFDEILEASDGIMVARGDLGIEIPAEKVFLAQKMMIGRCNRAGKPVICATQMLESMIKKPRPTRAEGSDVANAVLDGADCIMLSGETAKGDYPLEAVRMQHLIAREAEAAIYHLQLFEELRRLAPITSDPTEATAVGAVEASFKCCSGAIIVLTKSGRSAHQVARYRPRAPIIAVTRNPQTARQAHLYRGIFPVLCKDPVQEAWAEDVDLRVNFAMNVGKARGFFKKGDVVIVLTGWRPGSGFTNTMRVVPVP
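Purified hPK-M2 (>95% pure) converted ADP (0.1 mM final) to ATP with 0.5 mM PEP in 50 mM imidazole pH7.2, KCl, MgCl2, Tween 20, BSA; 1 h at room temperature. ATP detected by Kinase-Glo luminescence.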
Mito fusion yeast = qHTS Assay for Small Molecule Inhibitors of Mitochondrial Division or Activators of Mitochondrial Fusion. Potency, µM (highest dose often 46.1 µM), without a hit: at the highest dose growth rescue (activation), usual class: activators. 320,000 compounds, 0.23% hits. S. cerevisiae fusion-defective mutant growth rescue, CellTiterGlo 48 h; note: % of control where 0% means no effect; nearly all actives have a fitted effect of over 45% in size
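Read-out: ATP-based luminescence (CellTiterGlo, 10 min ambient) reporting growth of fusion-defective ts yeast after 48 hours at 37C on glycerol/ethanol YPEG medium in the presence of compound.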
GCN5L2 inh = qHTS Assay for Inhibitors of GCN5L2. Potency, µM (titrated, usually from 58.9 µM), for inactives: at the top dose activity change, negative = inhibition, actives largely listed as inhibitors. 390,000 compounds, 0.21% hits. GCN5L2 HAT assay, ThioGlo1 CoA-SH fluorescence. AID 504327, 2011; note: % is set by controls: 0 for no effect and ±100 for the full control effect
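Free CoA generated was detected with ThioGlo1 (50uM) fluorescence at Ex340nm/Em540nm, read immediately and after 20 min at room temperature. Enzyme, 20 nM in HEPES pH 7.5 buffer, saw compounds 15 min before adding 75uM H3(1-25) peptide and 70uM acetyl-CoA.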
* hit, by the source's call; ! = repeats disagree; [ ] = remark or other dose. Most compounds without a hit are left out; they make up all but 3.4% or so of the library. Calls come from the whole dose curve; as a rule, active = well fitted curve in the direction sought with a large enough effect; inconclusive = small, poorly fitted or top-dose-only effect, or another doubt; inactive = no such curve, though single readings can be large; an effect the other way counts as inactive or inconclusive. Potency is the fitted concentration of half-maximal effect.

For Cc1c(CC(=O)O)c(=O)oc2c(C)c3occ(-c4ccc(Br)cc4)c3cc12 the results were PLK1 PBD inh 29.9µM*, GLS inh inconclusive, VDR inhibitor inconclusive, Mito fusion yeast inconclusive and GCN5L2 inh inconclusive.
COc1ccc(CCN(Cc2cc3ccc(C)cc3n3nnnc23)C(C)=O)cc1OC was read as PLK1 PBD inh 3.36µM*, GLS inh -17.3%, VDR inhibitor 39.8µM*, PKM2 act 6.1%, Mito fusion yeast -2.3% and GCN5L2 inh 3.3%.
Screening COc1cc(C=C2C(=O)c3ccccc3C2=O)ccc1O returned PLK1 PBD inh -17.7%, GLS inh 14.9%, VDR inhibitor 7.1%, PKM2 act -25.2%, Mito fusion yeast -0.8% and GCN5L2 inh -7.0%.
For O=C(CCS(=O)(=O)c1ccccc1)N1CCN(c2cccc(C(F)(F)F)c2)CC1 the results were PLK1 PBD inh -25.5%, GLS inh 6.3%, VDR inhibitor 5.0%, PKM2 act -3.6%, Mito fusion yeast 0.0% and GCN5L2 inh -5.1%.
Screening COCC(=O)Nc1c(C(=O)Nc2ccc3c(c2)OCO3)oc2ccccc12 returned PLK1 PBD inh 29.9µM*, GLS inh -9.9%, VDR inhibitor -19.7%, PKM2 act -2.2%[0.46 µM], Mito fusion yeast 17.4% and GCN5L2 inh -3.7%.
For Cc1ccc(C(=O)C2=C(O)C(=O)N(c3ncccn3)C2c2cccc(Cl)c2)o1 (stereo not drawn) the results were PKM2 act 6.31µM*, Mito fusion yeast -4.1% and GCN5L2 inh -3.2%.
For O=C(NC1CC1)c1ccc(NC(=O)C2CCCC2)cc1 the results were PLK1 PBD inh -3.3%, GLS inh 0.9% and VDR inhibitor -13.3%.
CCC/C(=N/NC(=O)c1nnn(-c2nonc2N)c1CN1CCCCC1)c1ccccc1 was read as PLK1 PBD inh 26.7µM*, GLS inh 19.7% and VDR inhibitor -24.6%.
For COc1ccc(CCN(C)Cc2c(O)ccc3ccccc23)cc1OC the results were PLK1 PBD inh 21.2µM*, GLS inh 24.6%, VDR inhibitor inconclusive, Mito fusion yeast -4.2% and GCN5L2 inh -19.1%.
Screening O=C(O)C1CCN(S(=O)(=O)c2ccc(N3CCC(O)CC3)c([N+](=O)[O-])c2)CC1 returned PLK1 PBD inh -9.1%, GLS inh 4.2%, VDR inhibitor 8.2%, PKM2 act 8.6%, Mito fusion yeast -0.5% and GCN5L2 inh 2.1%.
For Cc1ccc(N2NC(=O)/C(=C/c3ccc(-c4ccc(Cl)c(C(=O)O)c4)o3)C2=O)cc1C the results were PLK1 PBD inh inconclusive, GLS inh inconclusive, VDR inhibitor 4.5%, PKM2 act 0.1%, Mito fusion yeast -1.9% and GCN5L2 inh -5.1%.
Screening COc1cc(-c2nc3ccc(C)cn3c2Nc2ccc3c(c2)OCCO3)ccc1O returned PLK1 PBD inh -3.1%, GLS inh 12.6µM*, VDR inhibitor -6.5%, PKM2 act 14.4%, Mito fusion yeast inconclusive and GCN5L2 inh -14.7%.
For CC(=O)Nc1ccc(S(=O)(=O)NNC(=O)COc2ccc(C)cc2)cc1 the results were PLK1 PBD inh -6.1%, GLS inh 30.6%, VDR inhibitor -7.9%, PKM2 act -1.6%, Mito fusion yeast 0.5% and GCN5L2 inh -0.1%.
For Fc1ccc(/C=N/n2cnn(Cc3ccccc3Cl)c2=S)cc1 the results were PLK1 PBD inh 23.8µM*, GLS inh -25.1%, VDR inhibitor inconclusive, PKM2 act -6.6%, Mito fusion yeast -1.5% and GCN5L2 inh -19.6%.
Screening CC/C(C)=N/Nc1cccc([N+](=O)[O-])c1 returned PLK1 PBD inh -20.0%, GLS inh -5.7%, VDR inhibitor -11.9%, PKM2 act 0.5%, Mito fusion yeast 9.6% and GCN5L2 inh 6.8%.
For O=C(O)c1ccc(NC2=C(Cl)C(=O)c3ccccc3C2=O)cc1 the results were PLK1 PBD inh 5.32µM*, GLS inh 9.5%, VDR inhibitor inconclusive, PKM2 act 16.2%, Mito fusion yeast inconclusive and GCN5L2 inh -17.2%.
Screening CCC1(C)Cc2sc3c(=O)[nH]c(=S)[nH]c3c2CO1 (stereo not drawn) returned PLK1 PBD inh 10.6µM*, GLS inh -26.8%, VDR inhibitor -16.3%, PKM2 act -1.3%, Mito fusion yeast -3.4% and GCN5L2 inh 25.1µM*.
COc1ccc([C@H]2CC(=O)C=C(c3cc(Cl)ccc3OC)C2)cc1 was read as PLK1 PBD inh -5.4%, GLS inh 3.0%, VDR inhibitor -3.8%, Mito fusion yeast inconclusive and GCN5L2 inh -8.5%.
O=C(Nc1ccccc1)c1cc(-c2ccccc2Cl)no1 was read as PLK1 PBD inh 3.77µM*, GLS inh 1.3%, VDR inhibitor inconclusive, PKM2 act 0.4%, Mito fusion yeast -2.0% and GCN5L2 inh -3.1%.
`COc1ccc2c(C)c(CC(=O)N3CCN(C(=O)C4COc5ccccc5O4)CC3)c(=O)oc2c1C` (stereo not drawn) gave PLK1 PBD inh 3.36µM*, GLS inh -6.2%, VDR inhibitor inconclusive, PKM2 act -2.6%, Mito fusion yeast -4.1% and GCN5L2 inh -7.6%.
For Cc1ccc([N+](=O)[O-])cc1Nc1nc(N2CCCC2)nc(N2CCCC2)n1 the results were PLK1 PBD inh 18.9µM*, GLS inh -12.6%, VDR inhibitor 79.4µM*, PKM2 act 0.2%, Mito fusion yeast 0.8% and GCN5L2 inh -7.3%.
COc1cc(/C=C2\SC(=Nc3ccccc3)N(CCc3c[nH]c4ccccc34)C2=O)ccc1OC(C)C(=O)O (stereo not drawn) was read as PLK1 PBD inh inconclusive, GLS inh 24.7%, VDR inhibitor inconclusive, PKM2 act 0.1%, Mito fusion yeast -15.5% and GCN5L2 inh inconclusive.
C=CC1=C2C=C(C3CC3)N(C3CCCC3)C=C2C(=O)C(C)(OC(=O)c2ccco2)C1=O (stereo not drawn) was read as PKM2 act -5.4%[11.5 µM].
Screening O=C(NC(C(=O)c1ccccc1)n1c(=O)cc[nH]c1=S)c1ccccc1 (stereo not drawn) returned PLK1 PBD inh 26.7µM*, GLS inh 44.5%, VDR inhibitor 16.9%, PKM2 act -3.1%, Mito fusion yeast 0.1% and GCN5L2 inh -4.9%.
